Measurements from PubChem BioAssay AID2165 (The Scripps Research Institute Molecular Screening Center, 2009).
Calls of active or inactive are those of the source. No stated cut-off is given here; in the data, active means IC50 below about 9 µM; inactive means the rest.

These molecules were tested on Ba/F3 Cytotoxicity (assay: JAK2V617F kinase, IRF1 reporter and Ba/F3 cytotoxicity panel, late-stage follow-up, HEL and Ba/F3 cells (AID 2165)).
For `N#CC(C#N)=Cc1cc(O)c(O)c(I)c1`, the IC50 was 8.99 µM (active). In the case of `N#CC(C#N)=Cc1ccc(O)c(O)c1`, the IC50 is reported as 2.56 µM (active). With `CC(C)[C@@H](CO)Nc1nc(Nc2cccc(Cl)c2)c2ncn(C(C)C)c2n1` the IC50 was 0.95 µM (active).
